The record followed here is PubChem BioAssay (EPA / NIEHS).

Read-out in one assay: CD69, CD69 (gene 969)
Kind of assay: BSK_LPS_CD69: BioMAP Diversity Plus: LPS Assay for CD69 Biomarker Activity (AID 2284303). The conditions noted are these: primary human HUVEC with PBMC. An outline of the steps:
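Human umbilical vein endothelial cells co-cultured with PBMC under LPS stimulation, chemical exposure 24 h; cell-surface CD69 measured by ELISA and fitted in the positive direction versus DMSO.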

Assay [1] is described as follows: CCTE_Mundy_HCI_iCellGluta_NOG_NeuriteLength: CCTE's Neurite Outgrowth Assay in iCellGluta cells for Neurite Length, Mundy Lab (AID 2284318; active = hit-call score of the fitted dose curve at least 0.9, where 1 is the maximum). In a few lines: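 Automated high-content imaging of betaIII-tubulin (Alexa Fluor-488) and Hoechst-stained cells gave neurite length, normalized to the DMSO baseline.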
The next assay concerns IYD (gene 389434). In words: CCTE_GLTED_hIYD: CCTE's human Iodotyrosine Deiodinase (xIYD) Inhibition Assay, Great Lakes Toxicology and Ecology Division (GLTED) Lab (AID 2284317; active = hit-call score of the fitted dose curve at least 0.9, where 1 is the maximum;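 also: cell-free human IYD enzyme made in baculovirus insect cells; iodide freed from monoiodotyrosine measured by cerium arsenite color change at 420 nm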). In a few lines: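 First, recombinant human IYD (baculovirus-insect cells), MIT and chemical incubated 3 h. Next, iodide isolated on Dowex. Finally, Sandell-Kolthoff rate read at 420 nm, with platewise normalization to MNT and solvent controls.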

Assay [2] in a line: IUF_NPC4_neurite_area_120hr: Leibniz Research Institute for Environmental Medicine (IUF) 120-hour Neuronal Morphology Assay for Neurite Area (NPC4) (AID 2284305; active = hit-call score of the fitted dose curve at least 0.9, where 1 is the maximum). In a few lines:
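Human fetal cortex-derived neural progenitor spheres (0.3 mm, GW 16-19) plated on poly-D-lysine/laminin in N2 differentiation medium and exposed from day 0 for 120 h across 7 concentrations plus solvent control. Neurite area is mean pixel area per TUBB3-positive neuron via skeletonization, analysed relative to DMSO.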

Assay [3] can be described thus: IUF_NPC2-5_cytotoxicity_72hr: Cytotoxicity Assessment at 72 hours in the Leibniz Research Institute for Environmental Medicine (IUF) Neural Progenitor Cell Migration and Differentiation Assay for Cytotoxicity (NPC2-5) (AID 2284306; active = hit-call score of the fitted dose curve at least 0.9, where 1 is the maximum;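 also: LDH release into supernatant measured by resorufin fluorescence marking membrane damage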). An outline of the steps:
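Human fetal (GW 16-19) neural progenitor spheres, 0.3 mm, plated on poly-D-lysine/laminin in N2 differentiation medium and exposed from day 0 to 7 concentrations plus solvent control (DMSO ≤0.1%). LDH-dependent resazurin-to-resorufin fluorescence in supernatant at 72 h.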

Assay [4] can be described thus: IUF_NPC2-5_cytotoxicity_120hr: Cytotoxicity Assessment at 120 hours in the Leibniz Research Institute for Environmental Medicine (IUF) Neural Progenitor Cell Migration and Differentiation Assay (NPC2-5) (AID 2284307; active = hit-call score of the fitted dose curve at least 0.9, where 1 is the maximum). In a few lines: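 hNPC spheres on PDL/laminin, N2 medium, 37C; 7 concs + solvent control, DMSO ≤0.1%; 5-day exposure, half medium changed day 3. LDH in supernatant at 120 h, resazurin→resorufin fluorescence, gain-of-signal.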

A short description of assay [5]: IUF_NPC2-5_cell_number_120hr: Cell Number Assessment at 120 hours in the Leibniz Research Institute for Environmental Medicine (IUF) Neural Progenitor Cell Migration and Differentiation Assay (NPC2-5) (AID 2284308).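 Also: count of Hoechst-stained nuclei in migration zone around plated human neural progenitor spheres.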 In a few lines: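 Hoechst-stained nuclei within the migration area were counted by automated high content imaging after 120 h. Single hNPC spheres differentiated on poly-D-lysine/laminin in DMEM/F12 (3:1) with 1% N2, compound present throughout, DMSO ≤0.1%.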

Assay [6] is described as follows: IUF_NPC2-5_viability_120hr: Viability Assessment at 120 hours in the Leibniz Research Institute for Environmental Medicine (IUF) Neural Progenitor Cell Migration and Differentiation Assay (NPC2-5) (AID 2284312). In a few lines: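 Human fetal (GW 16-19) neural progenitor spheres of 0.3 mm were plated on poly-D-lysine/laminin in N2 differentiation medium and exposed from day 0 for 120 h, with half-medium refresh at day 3. Viability was read as alamar blue resazurin-to-resorufin fluorescence against DMSO.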

A short description of assay [7]: CCTE_Deisenroth_5AR_NBTE_donor: CCTE's 5alpha-reductase NanoBRET Target Engagement Assay […], Deisenroth Lab (AID 2284319). The note with it: actives raise or lower the signal. In a few lines:
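SRD5A2-NanoLuc, HEK293T, 20 h expression. Chemical 10 nM - 29.9 uM, 8 conc, duplicate; 3 h preincubation + 2 h testosterone tracer. Nano-Glo substrate plus extracellular NanoLuc inhibitor; donor lum 460 nm. DMSO baseline, bidirectional fit.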
(In general: In BRET a luciferase serves as donor, and the signal depends on an acceptor being close.)

A short description of assay [8]: IUF_NPC5_oligodendrocyte_differentiation_120hr: Leibniz Research Institute for Environmental Medicine (IUF) 120-hour Oligodendrocyte Differentiation Assay (NPC5) (AID 2284304; active = hit-call score of the fitted dose curve at least 0.9, where 1 is the maximum;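 also: primary human fetal neural progenitor spheres plated to migrate and differentiate; share of O4-positive cells among Hoechst nuclei found by CNN image analysis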). An outline of the steps: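 hNPC spheres, fetal cortex GW 16-19; PDL/laminin, DMEM:F12 3:1 + 1% N2, 37C/5% CO2; 7 concentrations + solvent control, 5 d exposure, half-change day 3. Readout: %O4+ of Hoechst+ nuclei in migration area, CNN classification; DMSO baseline.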

Structures are written as SMILES. Values joined by “and” are separate entries in the source; they are usually repeats but may differ in a detail not shown here. Equal entries are not always repeated. Records with an inconclusive call do not appear. Active and inactive are the calls of the source. The calls were made as follows, unless noted: active = hit-call score of the fitted dose curve at least 0.9, where 1 is the maximum; inactive = score below 0.9.

`FC(F)(F)C(F)(F)C(F)(F)C(F)(F)CCI`: the outcome with CD69, CD69 (gene 969) was “inactive”; in [1] it was “inactive”.

Take `O=C(O)C(F)(F)C(F)(F)C(F)(F)C(F)(F)C(F)(F)C(F)(F)C(F)(F)C(F)(F)Cl`: the AC50 (usually the concentration at which the activity in the assay is half-maximal) is 35.5 µM (active) and 40.7 µM (active) with CD69, CD69 (gene 969); 74.4 µM (active) in the assay on IYD (gene 389434). In addition, in assay [1], the result was inactive.

In the case of `FC(F)(F)C(F)(F)C(F)(F)C(F)(F)C(F)(F)C(F)(F)C(F)(F)C(F)(F)F`, the outcome was “inactive” in the assay with CD69, CD69 (gene 969) and “inactive” in assay [1].

Regarding `FC(F)(F)C(F)(F)C(F)(F)C(F)(F)C(F)(F)C(F)(F)C(F)(F)C(F)(F)CCS`, the outcome is “inactive” with CD69, CD69 (gene 969) and “inactive” in assay [1].

Take `OC[C@@H](O)[C@@H](O)[C@H](O)[C@@H](O)CO`: the call in assay [2], in [3], in assay [4], in assay [5] and in [6] was inactive.

Turning to `C=CC(=O)OCC(F)(F)C(F)(F)C(F)(F)C(F)(F)COC(=O)C=C`, in the assay with CD69, CD69 (gene 969), the AC50 was 8.63 µM (active) and 9.41 µM (active). In [1], the molecule was classed as inactive.

Consider `CC(Cc1ccc(O)c(O)c1)C(C)Cc1ccc(O)c(O)c1` (configuration not stated), for which the call in the assay on IYD (gene 389434) was inactive. In assay [7], the AC50 was 64.7 µM (active).

In the case of `CCO[Si](CCC(F)(F)C(F)(F)C(F)(F)C(F)(F)C(F)(F)C(F)(F)F)(OCC)OCC`, the result with CD69, CD69 (gene 969) was inactive.

On to `O=P(O)(O)OCCC(F)(F)C(F)(F)C(F)(F)C(F)(F)C(F)(F)C(F)(F)F`, for which the outcome is “inactive” in the assay with CD69, CD69 (gene 969) and “inactive” in assay [1].

Turning to `O=C(O)C(F)(F)C(F)(F)OC(F)(F)F`, the outcome with CD69, CD69 (gene 969) was “inactive”; in [1], “inactive”.

For the molecule `CC(CCl)OP(=O)(OC(C)CCl)OC(C)CCl` (configuration not stated), in assay [8], the AC50 was 5.43 µM (active). In addition, the call in assay [2], in assay [3], in [4], in [5], in [6] and in assay [1] was inactive.

As for `C=C(C)C(=O)OCC(F)(F)C(F)(F)C(F)(F)F`, the outcome was “inactive” with CD69, CD69 (gene 969) and “inactive” in assay [1].

For `O=S(=O)(O)C(F)(F)C(F)(F)C(F)(F)C(F)(F)C(F)(F)C(F)(F)C(F)(F)F`, the result in the assay with CD69, CD69 (gene 969) was inactive. For the same molecule, the AC50 with IYD (gene 389434) is 100 µM (active).

On to `FC(F)(F)C(F)(F)C(F)(F)CI`, for which the outcome with CD69, CD69 (gene 969) was “inactive”; in assay [1], “inactive”.

For `OCC(F)(F)C(F)(F)C(F)(F)C(F)F`, the outcome was “inactive” with CD69, CD69 (gene 969) and “inactive” in assay [1].

With `NC(=O)C(F)(F)C(F)(F)C(F)(F)C(F)(F)F`, the outcome with CD69, CD69 (gene 969) was inactive.

As to `C=CC(F)(F)C(F)(F)C(F)(F)C(F)(F)C(F)(F)C(F)(F)C(F)(F)C(F)(F)F`, in the assay with CD69, CD69 (gene 969), the result was inactive.

With `OCC(F)(F)C(F)(F)C(F)(F)F`, the outcome with CD69, CD69 (gene 969) is “inactive”; in [1] it was “inactive”.
